Assays:
Assay in all cases: DAPPL (digital affinity profiling via proximity ligation, sequencing); 10 mM Tris-HCl pH 7.5, 50 mM NaCl, 1 mM DTT, 4% glycerol, room temperature, 30 min; GST-TFs on glutathione beads, 16-mer random dsDNA library, 0.1% formaldehyde crosslink after washing; high values mean tight binding
Settings in all cases: protein: recombinant; tags: N-terminal GST; dsDNA, one strand shown
FLI1 = target: T1, FLI1 (Homo sapiens, UniProt Q01543 1-452)
T1 sequence: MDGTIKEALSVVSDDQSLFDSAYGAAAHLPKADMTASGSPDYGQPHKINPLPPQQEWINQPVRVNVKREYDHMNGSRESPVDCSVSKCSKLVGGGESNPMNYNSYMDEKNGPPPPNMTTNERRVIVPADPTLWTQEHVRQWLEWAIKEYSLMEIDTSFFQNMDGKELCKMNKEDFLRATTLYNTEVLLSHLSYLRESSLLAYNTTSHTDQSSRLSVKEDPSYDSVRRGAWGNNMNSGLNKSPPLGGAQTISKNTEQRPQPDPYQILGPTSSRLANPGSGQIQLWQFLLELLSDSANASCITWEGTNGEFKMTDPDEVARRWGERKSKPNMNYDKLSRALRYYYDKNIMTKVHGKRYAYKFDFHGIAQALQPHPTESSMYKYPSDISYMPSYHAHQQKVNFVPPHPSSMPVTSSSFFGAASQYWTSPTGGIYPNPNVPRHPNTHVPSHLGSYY
Procedure, shortened: (§1)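 GST fusions of human transcription factors were expressed in yeast and captured with glutathione beads. Once given DNA barcodes and pooled alongside a tag-only sample, they were incubated for 30 min at room temperature with 200 nmole of a random double-stranded 16-mer DNA library in Tris/NaCl/DTT/glycerol buffer, then washed, crosslinked (0.1% formaldehyde), proximity-ligated, PCR-amplified and sequenced on an Illumina NextSeq500. The binding signal of each hexamer is its read frequency for a factor divided by its frequency for the tag-only sample.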

ELK1 = target: T2, ELK1 (Homo sapiens, UniProt P19419 1-428)
T2 sequence: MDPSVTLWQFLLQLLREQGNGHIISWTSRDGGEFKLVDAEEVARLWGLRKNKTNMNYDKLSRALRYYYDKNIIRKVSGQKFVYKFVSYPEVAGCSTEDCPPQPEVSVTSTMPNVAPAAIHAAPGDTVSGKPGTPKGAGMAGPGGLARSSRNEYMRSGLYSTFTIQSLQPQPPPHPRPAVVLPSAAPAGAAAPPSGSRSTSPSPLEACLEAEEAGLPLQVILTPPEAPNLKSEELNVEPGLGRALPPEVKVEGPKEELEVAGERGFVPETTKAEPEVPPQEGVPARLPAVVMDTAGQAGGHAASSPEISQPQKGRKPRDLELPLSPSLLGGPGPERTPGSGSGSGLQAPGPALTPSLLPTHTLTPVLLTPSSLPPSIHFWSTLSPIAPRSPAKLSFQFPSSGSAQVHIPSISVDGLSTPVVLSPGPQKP
Procedure, shortened: as §1

GABPA = target: T3, GABPA (Homo sapiens, UniProt Q06546 1-454)
T3 sequence: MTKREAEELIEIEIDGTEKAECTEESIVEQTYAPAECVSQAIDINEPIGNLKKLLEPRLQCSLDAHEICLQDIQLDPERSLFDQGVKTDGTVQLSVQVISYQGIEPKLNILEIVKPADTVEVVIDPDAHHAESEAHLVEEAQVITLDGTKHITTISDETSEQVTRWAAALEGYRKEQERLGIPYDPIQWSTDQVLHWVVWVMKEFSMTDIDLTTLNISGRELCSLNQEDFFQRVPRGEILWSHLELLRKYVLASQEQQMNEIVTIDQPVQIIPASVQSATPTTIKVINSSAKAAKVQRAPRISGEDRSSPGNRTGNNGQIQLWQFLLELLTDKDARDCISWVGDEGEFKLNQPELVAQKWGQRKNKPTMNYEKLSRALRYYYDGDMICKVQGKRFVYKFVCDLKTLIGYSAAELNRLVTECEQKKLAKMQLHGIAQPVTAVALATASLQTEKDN
Procedure, shortened: as §1

ERG = target: T4, ERG (Homo sapiens, UniProt P11308 1-479)
T4 sequence: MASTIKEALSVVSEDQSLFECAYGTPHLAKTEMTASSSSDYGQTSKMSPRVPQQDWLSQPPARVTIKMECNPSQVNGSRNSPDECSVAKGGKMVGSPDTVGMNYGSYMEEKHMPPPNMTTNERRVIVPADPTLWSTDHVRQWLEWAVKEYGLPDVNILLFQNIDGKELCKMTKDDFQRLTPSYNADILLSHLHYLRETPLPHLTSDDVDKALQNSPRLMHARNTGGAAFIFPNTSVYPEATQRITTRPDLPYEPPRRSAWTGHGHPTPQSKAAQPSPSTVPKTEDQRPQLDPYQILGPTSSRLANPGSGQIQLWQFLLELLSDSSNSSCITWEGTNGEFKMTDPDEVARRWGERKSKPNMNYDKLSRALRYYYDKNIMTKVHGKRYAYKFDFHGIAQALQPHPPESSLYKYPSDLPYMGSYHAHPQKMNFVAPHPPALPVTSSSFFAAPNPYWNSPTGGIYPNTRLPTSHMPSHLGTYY
Procedure, shortened: as §1

ELF1 = ELF1 (Homo sapiens, UniProt P32519 1-619)
Procedure, shortened: as §1

EHF = target: T5, EHF (Homo sapiens, UniProt Q9NZC4 1-300)
T5 sequence: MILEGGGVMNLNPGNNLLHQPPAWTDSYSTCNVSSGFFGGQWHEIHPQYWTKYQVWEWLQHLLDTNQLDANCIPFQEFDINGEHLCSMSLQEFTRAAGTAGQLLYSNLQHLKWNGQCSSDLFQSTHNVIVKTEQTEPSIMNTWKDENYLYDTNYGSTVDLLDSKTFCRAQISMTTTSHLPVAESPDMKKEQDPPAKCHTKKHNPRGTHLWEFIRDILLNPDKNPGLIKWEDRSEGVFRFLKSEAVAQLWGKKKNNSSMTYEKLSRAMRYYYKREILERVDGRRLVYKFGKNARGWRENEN
Procedure, shortened: as §1

SPI1 = SPI1 (Homo sapiens, UniProt P17947 1-270)
Procedure, shortened: as §1

SPIB = SPIB (Homo sapiens, UniProt Q01892 1-262)
Procedure, shortened: as §1

ELK3 = target: T6, ELK3 (Homo sapiens, UniProt P41970 1-407)
T6 sequence: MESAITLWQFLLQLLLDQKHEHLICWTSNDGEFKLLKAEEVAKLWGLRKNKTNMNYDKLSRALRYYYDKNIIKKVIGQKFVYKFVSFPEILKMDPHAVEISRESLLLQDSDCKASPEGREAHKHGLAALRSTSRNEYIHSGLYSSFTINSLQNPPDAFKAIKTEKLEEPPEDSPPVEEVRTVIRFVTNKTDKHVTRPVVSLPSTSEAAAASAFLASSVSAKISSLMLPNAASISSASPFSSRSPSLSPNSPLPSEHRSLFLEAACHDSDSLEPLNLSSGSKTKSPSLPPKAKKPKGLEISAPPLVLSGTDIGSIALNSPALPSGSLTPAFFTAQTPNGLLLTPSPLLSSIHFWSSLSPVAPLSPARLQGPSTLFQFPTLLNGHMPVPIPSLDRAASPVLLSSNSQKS
Procedure, shortened: as §1

ELF1, sequence (P32519 whole entry): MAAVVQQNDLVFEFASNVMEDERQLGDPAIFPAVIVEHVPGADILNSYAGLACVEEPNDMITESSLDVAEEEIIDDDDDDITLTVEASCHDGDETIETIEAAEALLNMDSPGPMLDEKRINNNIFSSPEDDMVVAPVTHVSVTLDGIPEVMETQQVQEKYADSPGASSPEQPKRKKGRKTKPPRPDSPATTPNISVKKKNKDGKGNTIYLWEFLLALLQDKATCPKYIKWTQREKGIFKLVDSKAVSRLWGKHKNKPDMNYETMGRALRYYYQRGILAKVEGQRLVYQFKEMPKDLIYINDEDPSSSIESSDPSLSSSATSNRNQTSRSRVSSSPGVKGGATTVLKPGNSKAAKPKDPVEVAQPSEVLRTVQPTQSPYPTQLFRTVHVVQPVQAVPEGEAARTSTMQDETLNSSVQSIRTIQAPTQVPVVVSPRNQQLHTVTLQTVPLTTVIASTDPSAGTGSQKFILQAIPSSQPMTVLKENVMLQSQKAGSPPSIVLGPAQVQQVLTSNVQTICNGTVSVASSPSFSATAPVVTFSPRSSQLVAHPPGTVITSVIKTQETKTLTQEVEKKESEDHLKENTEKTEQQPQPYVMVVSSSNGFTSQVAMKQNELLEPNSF
SPIB, sequence (Q01892 whole entry): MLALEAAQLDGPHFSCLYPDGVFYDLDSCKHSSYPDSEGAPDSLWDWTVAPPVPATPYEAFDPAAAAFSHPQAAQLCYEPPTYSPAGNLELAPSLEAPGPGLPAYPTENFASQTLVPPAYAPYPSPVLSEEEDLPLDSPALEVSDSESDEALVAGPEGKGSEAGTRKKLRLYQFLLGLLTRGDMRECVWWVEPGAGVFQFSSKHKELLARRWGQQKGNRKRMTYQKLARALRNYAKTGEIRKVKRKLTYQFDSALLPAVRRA

| Sequence | binding signal (FLI1) | binding signal (ELK1) | binding signal (GABPA) | binding signal (ERG) | binding signal (ELF1) | binding signal (EHF) | binding signal (SPI1) | binding signal (SPIB) | binding signal (ELK3) |
| --- | --- | --- | --- | --- | --- | --- | --- | --- | --- |
| CCTTCA | 1.49 fold enrichment (6-mer frequency, TF over GST control) | 1.43 fold enrichment (6-mer frequency, TF over GST control) | 1.46 fold enrichment (6-mer frequency, TF over GST control) | 1.45 fold enrichment (6-mer frequency, TF over GST control) | 1.51 fold enrichment (6-mer frequency, TF over GST control) | 1.26 fold enrichment (6-mer frequency, TF over GST control) | 1.36 fold enrichment (6-mer frequency, TF over GST control) | 1.46 fold enrichment (6-mer frequency, TF over GST control) | 1.16 fold enrichment (6-mer frequency, TF over GST control) |
| CACTTG | 1.36 fold enrichment (6-mer frequency, TF over GST control) | 1.48 fold enrichment (6-mer frequency, TF over GST control) | 1.32 fold enrichment (6-mer frequency, TF over GST control) | 1.37 fold enrichment (6-mer frequency, TF over GST control) | 1.33 fold enrichment (6-mer frequency, TF over GST control) | 1.36 fold enrichment (6-mer frequency, TF over GST control) | 1.39 fold enrichment (6-mer frequency, TF over GST control) | 1.3 fold enrichment (6-mer frequency, TF over GST control) | 1.26 fold enrichment (6-mer frequency, TF over GST control) |
| TGGTCC | 1.25 fold enrichment (6-mer frequency, TF over GST control) | 1.23 fold enrichment (6-mer frequency, TF over GST control) | 1.18 fold enrichment (6-mer frequency, TF over GST control) | 1.26 fold enrichment (6-mer frequency, TF over GST control) | 1.35 fold enrichment (6-mer frequency, TF over GST control) | 1.26 fold enrichment (6-mer frequency, TF over GST control) | 1.18 fold enrichment (6-mer frequency, TF over GST control) | 1.32 fold enrichment (6-mer frequency, TF over GST control) | 1.15 fold enrichment (6-mer frequency, TF over GST control) |
| CTAACG | 1.22 fold enrichment (6-mer frequency, TF over GST control) | 1.23 fold enrichment (6-mer frequency, TF over GST control) | 1.09 fold enrichment (6-mer frequency, TF over GST control) | 1.21 fold enrichment (6-mer frequency, TF over GST control) | 1.13 fold enrichment (6-mer frequency, TF over GST control) | 1.13 fold enrichment (6-mer frequency, TF over GST control) | 1.26 fold enrichment (6-mer frequency, TF over GST control) | 1.11 fold enrichment (6-mer frequency, TF over GST control) | 1.19 fold enrichment (6-mer frequency, TF over GST control) |
| AAGCTT | 1.31 fold enrichment (6-mer frequency, TF over GST control) | 1.33 fold enrichment (6-mer frequency, TF over GST control) | 1.22 fold enrichment (6-mer frequency, TF over GST control) | 1.33 fold enrichment (6-mer frequency, TF over GST control) | 1.2 fold enrichment (6-mer frequency, TF over GST control) | 1.26 fold enrichment (6-mer frequency, TF over GST control) | 1.23 fold enrichment (6-mer frequency, TF over GST control) | 1.32 fold enrichment (6-mer frequency, TF over GST control) | 1.31 fold enrichment (6-mer frequency, TF over GST control) |
| GTCCCC | 1.14 fold enrichment (6-mer frequency, TF over GST control) | 1.29 fold enrichment (6-mer frequency, TF over GST control) | 1.19 fold enrichment (6-mer frequency, TF over GST control) | 1.23 fold enrichment (6-mer frequency, TF over GST control) | 1.19 fold enrichment (6-mer frequency, TF over GST control) | 1.28 fold enrichment (6-mer frequency, TF over GST control) | 1.23 fold enrichment (6-mer frequency, TF over GST control) | 1.24 fold enrichment (6-mer frequency, TF over GST control) | 1.29 fold enrichment (6-mer frequency, TF over GST control) |
| CGCTAC | 1.24 fold enrichment (6-mer frequency, TF over GST control) | 1.23 fold enrichment (6-mer frequency, TF over GST control) | 1.25 fold enrichment (6-mer frequency, TF over GST control) | 1.24 fold enrichment (6-mer frequency, TF over GST control) | 1.2 fold enrichment (6-mer frequency, TF over GST control) | 1.13 fold enrichment (6-mer frequency, TF over GST control) | 1.16 fold enrichment (6-mer frequency, TF over GST control) | 1.13 fold enrichment (6-mer frequency, TF over GST control) | 1.28 fold enrichment (6-mer frequency, TF over GST control) |

— publication PMC7862700, “An all-to-all approach to the identification of sequence-specific readers for epigenetic DNA modifications on cytosine”
